We go through seven compounds from PubChem BioAssay (NCATS).

A short description of assay [1]: qHTS to identify inhibitors of the type 1 interferon - major histocompatibility complex class I in skeletal muscle: primary screen against the NCATS Mechanism Interrogation Plate v5.0 (MIPE) Libary (AID 1347411). Also: nearly all actives have a fitted effect of over 65% in size. Also: potency is read from the fitted curve at half-maximal effect. The procedure, abridged: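 Luminescence from CRISPR HiBit-tagged endogenous HLA-B in human myoblasts reported MHC class I level after 24 h of IFN-beta (4 ng/ml) plus compound. Compounds ran as 11-point 1:3 series, top 46 uM final.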
On the technique in general: In qHTS, concentration-response curves come from the screen itself.

Assay [2] deals with Calcium and integrin-binding protein 1 (Homo sapiens) (UniProt Q99828). Briefly: Primary qHTS for Identification of Calcium Integrin Binding Protein 1 (CIB1) Competitor (AID 1508620).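 Also: GST tagged CIB1 binding a fluorescein labelled alphaIIb integrin peptide tracer; top concentration of the series differs between compounds.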 An outline of the steps: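 CIB1-GST (1 uM final) and compound incubated 15 min at room temperature before adding FITC-alphaIIb peptide tracer (100 nM final). Competition for binding read by fluorescence polarization (ex 480, em 540) after another 15 min at room temperature.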

Assay [3] deals with Cytochrome P450 2D6 (Homo sapiens) (UniProt P10635). Briefly: Cytochrome P450 family 2 subfamily D member 6 (CYP2D6) small molecule antagonists: luciferase biochemical (cell-free) qHTS assay (AID 1645840; active = well fitted curve in the direction sought with a large enough effect in the repeat runs; an effect the other way counts as inactive or inconclusive; also: nearly all actives have a fitted effect of over 55% in size; also: potency is read from the fitted curve at half-maximal effect). An outline of the steps:
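P450-Glo CYP2D6 system: proluciferin substrate converted by enzyme to luciferin, read by luminescence proportional to activity. Enzyme-substrate mix with compound 10 min at room temperature, then NADPH regeneration 1 h before detection reagent.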

Assay [4] addresses Cytochrome P450 2C9 (Homo sapiens) (UniProt P11712). Briefly: Cytochrome P450 family 2 subfamily C member 9 (CYP2C9) small molecule antagonists: luciferase biochemical (cell-free) qHTS assay (AID 1645842; active = well fitted curve in the direction sought with a large enough effect in the repeat runs; an effect the other way counts as inactive or inconclusive; also: nearly all actives have a fitted effect of over 55% in size; also: potency is read from the fitted curve at half-maximal effect). The procedure, abridged: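 P450-Glo CYP2C9 system: proluciferin substrate with enzyme in mix containing 0.4% BSA, 10 min at room temperature, then NADPH regeneration solution added and incubated 1 h at 37C. Detection reagent stopped reaction; luminescence read after 20 min as RLU.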

The nature of assay [5]: Primary qHTS for inhibitors of nuclear receptor binding SET domain protein 2 (NSD2) in an isogenic RCH-ACV NSD2 p.E1099K mutant (9B) (AID 1645876). Also: nearly all actives have a fitted effect of over 70% in size. Also: potency is read from the fitted curve at half-maximal effect.
Assay [6] can be described thus: Primary qHTS for small molecule stabilizers of the endoplasmic reticulum resident proteome: Secreted ER Calcium Modulated Protein (SERCaMP) assay (AID 1508630). An outline of the steps:
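The SH-SY5Y reporter protocol was run at 3 concentrations up to 38.3 uM (primary) or 11 concentrations (follow-up): 16 h compound, 100 nM thapsigargin for 4 h, then extracellular luciferase luminescence.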

Assay [7] can be described thus: Primary qHTS for inhibitors of nuclear receptor binding SET domain protein 2 (NSD2) in an RCH-ACV wild type WT cells (2C) (AID 1645877). Also: nearly all actives have a fitted effect of over 70% in size. Also: potency is read from the fitted curve at half-maximal effect.

SMILES strings stand for the structures. Where “and” joins values, the source holds several entries; their conditions need not be identical. Identical values can stand only once. Inconclusive results are not listed. Calls of active or inactive are those of the source. Unless noted, calls follow the shape of the dose curve; as a rule, active = well fitted curve in the direction sought with a large enough effect; inconclusive = small, poorly fitted or top-dose-only effect, or another doubt; inactive = no such curve, though single readings can be large; an effect the other way counts as inactive or inconclusive. Residues, ends and D or L forms follow the SMILES beside them. *: point of attachment. Cbz = O=C(OCc1ccccc1)*

Chain of Calcium and integrin-binding protein 1 (Homo sapiens) (Q99828 whole entry, looked up): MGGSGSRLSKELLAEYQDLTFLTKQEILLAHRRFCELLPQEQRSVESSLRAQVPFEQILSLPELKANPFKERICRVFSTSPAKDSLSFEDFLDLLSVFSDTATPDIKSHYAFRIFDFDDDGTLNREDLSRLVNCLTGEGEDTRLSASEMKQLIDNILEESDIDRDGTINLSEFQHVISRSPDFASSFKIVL
Chain of Cytochrome P450 2C9 (Homo sapiens) (P11712 whole entry, looked up): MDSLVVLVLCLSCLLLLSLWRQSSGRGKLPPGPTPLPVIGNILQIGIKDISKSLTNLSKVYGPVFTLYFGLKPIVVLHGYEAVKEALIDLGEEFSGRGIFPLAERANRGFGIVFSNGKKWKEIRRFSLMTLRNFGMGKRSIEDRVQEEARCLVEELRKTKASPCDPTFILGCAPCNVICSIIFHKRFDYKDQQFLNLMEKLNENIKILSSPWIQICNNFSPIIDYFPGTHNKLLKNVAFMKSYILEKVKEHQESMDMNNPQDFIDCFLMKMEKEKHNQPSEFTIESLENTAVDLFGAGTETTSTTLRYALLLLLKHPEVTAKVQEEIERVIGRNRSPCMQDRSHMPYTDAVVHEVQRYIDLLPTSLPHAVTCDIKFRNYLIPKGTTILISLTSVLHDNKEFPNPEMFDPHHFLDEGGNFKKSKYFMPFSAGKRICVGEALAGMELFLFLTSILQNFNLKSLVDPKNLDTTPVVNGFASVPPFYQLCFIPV
Chain of Cytochrome P450 2D6 (Homo sapiens) (P10635 whole entry, looked up): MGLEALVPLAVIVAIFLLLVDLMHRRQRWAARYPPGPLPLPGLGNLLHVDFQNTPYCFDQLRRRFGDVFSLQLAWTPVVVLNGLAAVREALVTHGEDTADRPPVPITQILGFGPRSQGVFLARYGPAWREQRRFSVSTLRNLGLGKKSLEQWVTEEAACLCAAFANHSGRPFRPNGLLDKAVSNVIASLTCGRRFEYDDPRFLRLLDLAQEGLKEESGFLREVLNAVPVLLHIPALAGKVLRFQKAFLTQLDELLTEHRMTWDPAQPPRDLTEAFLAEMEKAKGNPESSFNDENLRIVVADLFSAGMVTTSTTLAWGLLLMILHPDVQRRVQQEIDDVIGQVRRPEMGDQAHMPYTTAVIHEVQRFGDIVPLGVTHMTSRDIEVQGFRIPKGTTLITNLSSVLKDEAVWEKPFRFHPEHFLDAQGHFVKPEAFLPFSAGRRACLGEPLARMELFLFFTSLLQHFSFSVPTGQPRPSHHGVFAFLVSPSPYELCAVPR

As to `NC1=N[C@H]2[C@H](CS[C@H]2CCCCC(=O)O)N1`, the Potency entry in assay [1], in assay [2], in assay [3], in assay [4] and in assay [5] was “inactive” throughout.
Take `COc1cc2c(cc1OC)[C@@H]1C(=O)c3ccc4c(c3O[C@@H]1CO2)C=CC(C)(C)O4`: the Potency entry in assay [1] and in assay [2] was “inactive” each time. Also, the result in assay [6] was inactive. The Potency in assay [5] was 16.4 µM (active) and 1.86 µM (active); in assay [7] it was 18.4 µM (active) and 5.9 µM (active).
`C=C(C)[C@@H]1CC[C@]2(C(=O)O)CC[C@]3(C)[C@H](CC[C@@H]4[C@@]5(C)CC[C@H](O)C(C)(C)[C@@H]5CC[C@]43C)[C@@H]12`: the Potency result in assay [1], in assay [2], in assay [5] and in assay [7] was “inactive” throughout. For the same compound, in assay [6], the result was inactive.
In the case of `CC1=C(C(=O)Nc2cc3cn[nH]c3cc2F)C(c2ccc(Cl)cc2F)N=C(c2ccnc(Cl)c2)N1` (stereo unspecified), the Potency result in assay [1] and in assay [2] was “inactive” throughout. In addition, the Potency was 6740 nM (active) in assay [3]; 3790 nM (active) in assay [4]; 5.78 µM (active) and 9.34 µM (active) in assay [5]; 2.58 µM (active) and 4.17 µM (active) in assay [7].
Consider `CCCCCCCN(CC)CCCC(O)c1ccc(NS(C)(=O)=O)cc1` (stereo unspecified), for which the Potency entry in assay [1], in assay [2], in assay [5] and in assay [7] was “inactive” throughout. Moreover, the outcome in assay [6] was inactive.
As to `CC(C)C[C@@H](C=O)NC(=O)[C@H](CC(C)C)NC(=O)[C@H](CC(C)C)NC(=O)OCc1ccccc1` (Cbz-Leu-Leu-Leu-aldehyde), the Potency in assay [1] is 2080 nM (active); in assay [5] it was 1.05 µM (active); in assay [7] it was 934 nM (active). In addition, the Potency entry in assay [2] is “inactive”. The outcome in assay [6] was inactive.
For `NC(=O)Nc1cc(-c2ccc(CN3CCOCC3)cc2)sc1C(N)=O`, the Potency in assay [1] was 7390 nM (active); in assay [5] it was 0.662 µM (active); in assay [7] it was 372 nM (active). Besides, in assay [2], the Potency result is “inactive”. Moreover, the result in assay [6] was inactive.
